Results reported in the supplement of paper PMC3334620.
In all, about 33,000 sequences were measured (“E-score (-0.5 to 0.5)”: median about -0.04, highest 2% from about 0.36 on). The list comes from a sample in which the highest values are over-represented; it also holds similar and randomly drawn sequences.

The sequences below were run against T1, Hmlalpha2 (UniProt P0CY09) (assay: PBM E-score (8-mer binding enrichment) (E-score (-0.5 to 0.5)); higher = stronger / more preferred TF binding). Conditions: protein concentration: 200 nM; construct: GST-full length.
T1 sequence: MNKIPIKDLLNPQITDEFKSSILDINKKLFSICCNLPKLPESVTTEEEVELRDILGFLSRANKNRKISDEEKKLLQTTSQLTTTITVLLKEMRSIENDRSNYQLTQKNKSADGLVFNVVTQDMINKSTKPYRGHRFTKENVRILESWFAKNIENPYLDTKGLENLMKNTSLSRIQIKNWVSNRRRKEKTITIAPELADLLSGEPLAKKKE
Protocol: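 Universal 'all 10-mer' protein binding microarrays (Agilent AMADID 015681) probed with GST-tagged S. cerevisiae TFs (full-length or DBD) made by in vitro transcription/translation (PURExpress), about 100-200 nM. Bound TF was detected with fluorescent anti-GST. Each ungapped 8-mer (which stands for itself and its reverse complement) is scored by the PBM enrichment score (E-score), a modified Wilcoxon-Mann-Whitney statistic from -0.5 to +0.5, computed with the Universal PBM Analysis Suite. Scale: above 0.35 generally sequence-specific binding.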

Going from TAGGTTGA to ATAGCAGA, the “PBM E-score” value falls from 0.0343 to 0.00582.

First: ATACAGAA
Second: GGCCATGA
The “PBM E-score” value of the first is higher: 0.199 for the first, -0.217 for the second.

Compared with CTTGCCTA, ATAGGCAC is lower in “PBM E-score” value: -0.112 for the first, -0.216 for the second.

First: CGATTTTA
Second: ACCGCGAT
The “PBM E-score” value of the first is higher: 0.081 for the first, -0.0546 for the second.

Compared with ACTGTTAA, CGTGTTAA is higher in “PBM E-score” value: 0.208 for the first, 0.481 for the second.

Going from AGTGTTAA to AGTGTTAT, the “PBM E-score” value falls from 0.374 to 0.269.

First: CGTGTTCC
Second: CGTGTTGC
The “PBM E-score” value of the first is lower: 0.2 for the first, 0.301 for the second.

Compared with AGTGTTAC, AGTGTTCA is lower in “PBM E-score” value: 0.221 for the first, 0.00891 for the second.

Going from AGTGTTGA to CGTGTTGA, the “PBM E-score” value rises from 0.238 to 0.446.

Going from CCTGTTAA to CGTGTTCA, the “PBM E-score” value rises from 0.288 to 0.369.

Going from CGCTCTTA to AGAGAATG, the “PBM E-score” value falls from 0.0692 to -0.0972.

First: ACGGCCAC
Second: AGAACCAT
The “PBM E-score” value of the first is lower: -0.128 for the first, 0.116 for the second.

Compared with AAAGATTC, ACGGTCCC is lower in “PBM E-score” value: 0.196 for the first, -0.356 for the second.

Compared with AGGGTGAC, GACGGTGA is lower in “PBM E-score” value: -0.182 for the first, -0.192 for the second.

First: TCAGAACA
Second: CCTGTTAC
The “PBM E-score” value of the first is higher: 0.196 for the first, 0.176 for the second.

First: CGTGTTTA
Second: CGTGTTAG
The “PBM E-score” value of the first is higher: 0.436 for the first, 0.431 for the second.

Going from AGTGTTTA to CTTGTTAC, the “PBM E-score” value falls from 0.299 to 0.274.

Going from AGTGTTAG to GTTGTTAA, the “PBM E-score” value rises from 0.0767 to 0.359.

Compared with ACTGTTAG, GGTGTTAC is higher in “PBM E-score” value: -0.13 for the first, 0.223 for the second.

Going from CGTGTTAC to GGTGTTTA, the “PBM E-score” value falls from 0.41 to 0.112.

Going from CTTGTTAA to CAGATACC, the “PBM E-score” value falls from 0.414 to -0.251.

Compared with CTAGATCC, GAGGCTAC is higher in “PBM E-score” value: -0.22 for the first, -0.193 for the second.

Compared with CACTACTA, ACTTGCCA is lower in “PBM E-score” value: 0.00081 for the first, -0.0087 for the second.

Compared with ACACTTGA, TCGACTCA is higher in “PBM E-score” value: -0.0396 for the first, 0.0619 for the second.

Going from CCCAAAGA to ATAAAGAA, the “PBM E-score” value rises from -0.0661 to 0.0809.

First: CGGTTACG
Second: CGATTACG
The “PBM E-score” value of the first is lower: 0.0305 for the first, 0.274 for the second.

First: GGGTTACA
Second: AGATTACA
The “PBM E-score” value of the first is lower: 0.218 for the first, 0.411 for the second.

Compared with AGATTACC, TGATTAAA is higher in “PBM E-score” value: 0.0994 for the first, 0.133 for the second.

Going from TGATTACA to CGATTACC, the “PBM E-score” value falls from 0.445 to -0.0336.

First: CGATTACA
Second: TGCTTACA
The “PBM E-score” value of the first is higher: 0.461 for the first, 0.305 for the second.

First: CGGTTACA
Second: AGATTACT
The “PBM E-score” value of the first is higher: 0.367 for the first, 0.141 for the second.

First: CTGTTCTA
Second: TGAAGGAA
The “PBM E-score” value of the first is higher: 0.102 for the first, -0.0399 for the second.

First: GCCAATCC
Second: ATGGCAAG
The “PBM E-score” value of the first is higher: -0.151 for the first, -0.153 for the second.

Going from GGATTACA to GGATTAGA, the “PBM E-score” value falls from 0.444 to -0.216.

Going from GGATTACC to GCTTAAGC, the “PBM E-score” value rises from -0.00329 to 0.187.

Going from GTGTAGTA to ATGTAGTA, the “PBM E-score” value rises from 0.323 to 0.391.

Going from AAGTAGTC to ATGTAGTC, the “PBM E-score” value rises from 0.0858 to 0.37.

Compared with CTGTAGTC, ATGTAGTG is higher in “PBM E-score” value: -0.0729 for the first, 0.332 for the second.

First: TAGGCGGA
Second: GATAAGAC
The “PBM E-score” value of the first is higher: 0.0174 for the first, -0.0897 for the second.

Compared with GATGTTAA, AATGTTAA is lower in “PBM E-score” value: 0.383 for the first, 0.364 for the second.

Going from GCTGTTAA to TATGTTGA, the “PBM E-score” value rises from 0.262 to 0.364.

Compared with TATGTTCA, TATGTTAA is higher in “PBM E-score” value: 0.316 for the first, 0.459 for the second.

Compared with GCTGTTAC, AAGATCCG is lower in “PBM E-score” value: -0.0161 for the first, -0.207 for the second.

Going from ATTGCCCC to CACTGCGA, the “PBM E-score” value rises from -0.315 to -0.0249.

First: CAAGGTCC
Second: ATATCTCG
The “PBM E-score” value of the first is lower: -0.193 for the first, -0.151 for the second.

Going from TTATGCAA to AACTACAT, the “PBM E-score” value rises from 0.11 to 0.392.

Compared with AACTACAA, AACTACGT is lower in “PBM E-score” value: 0.242 for the first, 0.186 for the second.

Compared with CACTACAA, GACTACAC is higher in “PBM E-score” value: 0.268 for the first, 0.362 for the second.

Going from CACTACAG to AACTACAG, the “PBM E-score” value falls from 0.126 to 0.0948.

Going from CACTACAC to AACTACAC, the “PBM E-score” value rises from 0.394 to 0.42.

Going from TGGATCCA to CCTACTCG, the “PBM E-score” value falls from -0.063 to -0.202.

Compared with ACCCTTGC, CGGGATAC is higher in “PBM E-score” value: -0.209 for the first, -0.16 for the second.

Compared with ACGTCTGC, ACACGTTC is higher in “PBM E-score” value: -0.182 for the first, 0.303 for the second.

Compared with ACACGTCA, AAACGTAT is lower in “PBM E-score” value: 0.317 for the first, 0.278 for the second.

Compared with ACACGTAA, ACACGTCT is lower in “PBM E-score” value: 0.396 for the first, 0.368 for the second.

Going from ACACGTCG to ACACGTAT, the “PBM E-score” value rises from 0.302 to 0.369.

Compared with ACACGTTA, ATACGTAT is lower in “PBM E-score” value: 0.408 for the first, 0.308 for the second.

Going from ACACGTAC to ACACGTTG, the “PBM E-score” value rises from 0.347 to 0.35.

Compared with ACACGTAG, CGAGTGGA is lower in “PBM E-score” value: 0.351 for the first, -0.137 for the second.

Compared with AGGGGCCG, CGGGAGCC is higher in “PBM E-score” value: -0.365 for the first, -0.33 for the second.

First: CCACGTAA
Second: GCACGTAA
The “PBM E-score” value of the first is lower: 0.33 for the first, 0.348 for the second.

First: TCACGTAA
Second: AGGTTGGG
The “PBM E-score” value of the first is higher: 0.393 for the first, -0.0364 for the second.

Going from CCCTTGGC to ACAATTAT, the “PBM E-score” value rises from -0.35 to 0.214.

Going from CCGATTAC to CTGATTAA, the “PBM E-score” value falls from 0.216 to 0.141.

Going from GCGATTAC to ACAATTAA, the “PBM E-score” value falls from 0.275 to 0.214.

First: GTAATTAC
Second: CTGATTAC
The “PBM E-score” value of the first is higher: 0.452 for the first, 0.369 for the second.

First: ATAATTAC
Second: CTAATTAC
The “PBM E-score” value of the first is lower: 0.357 for the first, 0.362 for the second.

Compared with ATGATTAC, ACAATTAC is higher in “PBM E-score” value: 0.326 for the first, 0.376 for the second.

Compared with ACGATTAC, GAAGCAAA is lower in “PBM E-score” value: 0.383 for the first, 0.156 for the second.

Going from CGCCACCG to CAGAGCTC, the “PBM E-score” value rises from -0.296 to -0.142.

Compared with ATGGCGCC, TCCTGCAA is higher in “PBM E-score” value: -0.249 for the first, -0.15 for the second.

Compared with GCGGTGCA, GTTGCACA is higher in “PBM E-score” value: -0.281 for the first, 0.0871 for the second.

First: AGTGTTCG
Second: ACTTAGGA
The “PBM E-score” value of the first is higher: 0.089 for the first, -0.0292 for the second.

Compared with AGGGTAAA, CCCAAGCG is lower in “PBM E-score” value: 0.0323 for the first, -0.19 for the second.

First: GTAATAAA
Second: ATAATAAC
The “PBM E-score” value of the first is higher: 0.35 for the first, 0.187 for the second.

Compared with GTAATAAC, CATACCTC is lower in “PBM E-score” value: 0.392 for the first, 0.0518 for the second.

Compared with CTGAATTC, ACCACGAC is lower in “PBM E-score” value: 0.0173 for the first, -0.0364 for the second.

Compared with CACACGAC, CACACGAA is higher in “PBM E-score” value: 0.223 for the first, 0.233 for the second.

Going from AACACAAA to AGCACGAA, the “PBM E-score” value falls from 0.261 to 0.167.

First: AACACGAG
Second: CACACGAG
The “PBM E-score” value of the first is higher: 0.377 for the first, 0.152 for the second.

Compared with AACACGAC, TACACGAA is higher in “PBM E-score” value: 0.424 for the first, 0.456 for the second.

Going from TTCACGAA to TGCACGAA, the “PBM E-score” value rises from 0.019 to 0.122.

Going from AACACGAA to ACGTTAAT, the “PBM E-score” value falls from 0.386 to 0.304.

Compared with GCTGGGAC, AAGAACTG is higher in “PBM E-score” value: -0.263 for the first, -0.178 for the second.

First: ACAGTGTA
Second: CCCTCGCC
The “PBM E-score” value of the first is higher: 0.244 for the first, -0.357 for the second.

Compared with CATGCGAC, CTTCTGCA is lower in “PBM E-score” value: 0.0966 for the first, -0.0586 for the second.

First: CCTGCGGC
Second: TCAAGTAA
The “PBM E-score” value of the first is lower: -0.341 for the first, 0.265 for the second.

In the case of AGGGCCCA, the “PBM E-score” value was -0.239.
